Test results published in PMC13541613, “GHT-SELEX demonstrates unexpectedly high intrinsic sequence specificity and complex DNA binding of many human transcription factors”.

These sequences were tested against ZNF721 full-length (Homo sapiens, UniProt Q8TF20-2 1-923) (assay: HT-SELEX; 20 mM HEPES pH 7, 140 mM KCl, 5 mM NaCl, 1 mM K2HPO4, 2 mM MgSO4, 100 uM EGTA, ZnSO4, 0.1% Tween20; room temperature, 1 h; high values mean tight binding). Settings: protein: ivt; tags: eGFP (N-terminal); dsDNA, one strand shown.
Chain of ZNF721 full-length (Q8TF20 other isoform, or with tags, fused parts or gaps): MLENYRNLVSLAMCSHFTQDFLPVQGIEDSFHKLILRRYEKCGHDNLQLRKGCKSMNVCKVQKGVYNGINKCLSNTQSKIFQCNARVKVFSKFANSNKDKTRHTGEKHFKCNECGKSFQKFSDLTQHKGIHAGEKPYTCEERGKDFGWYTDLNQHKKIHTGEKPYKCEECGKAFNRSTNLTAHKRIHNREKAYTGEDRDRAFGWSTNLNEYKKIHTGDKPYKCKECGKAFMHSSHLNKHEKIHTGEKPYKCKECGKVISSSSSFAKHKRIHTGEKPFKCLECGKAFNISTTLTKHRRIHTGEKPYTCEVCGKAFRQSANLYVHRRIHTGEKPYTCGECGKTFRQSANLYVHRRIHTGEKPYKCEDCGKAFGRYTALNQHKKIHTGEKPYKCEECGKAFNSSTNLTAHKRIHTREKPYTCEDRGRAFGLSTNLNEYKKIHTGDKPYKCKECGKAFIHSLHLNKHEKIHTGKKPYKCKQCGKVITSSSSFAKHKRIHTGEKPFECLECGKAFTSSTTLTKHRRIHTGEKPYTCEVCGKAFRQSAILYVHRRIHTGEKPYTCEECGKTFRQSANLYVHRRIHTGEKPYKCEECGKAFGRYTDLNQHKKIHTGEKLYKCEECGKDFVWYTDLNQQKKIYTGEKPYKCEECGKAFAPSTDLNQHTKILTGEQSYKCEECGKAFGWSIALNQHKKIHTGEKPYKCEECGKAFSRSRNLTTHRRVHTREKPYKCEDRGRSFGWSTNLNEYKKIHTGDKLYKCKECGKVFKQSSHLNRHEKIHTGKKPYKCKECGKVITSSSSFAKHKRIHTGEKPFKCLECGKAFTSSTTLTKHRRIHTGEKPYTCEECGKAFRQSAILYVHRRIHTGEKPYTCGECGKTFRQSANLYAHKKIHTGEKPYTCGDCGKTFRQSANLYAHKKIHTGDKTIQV
Outline: (§1)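 Full-length or DNA-binding-domain forms of a tagged transcription factor were produced in HEK293 lysate or cell-free extract and immobilised on beads. Incubation with a randomized 40-base DNA library ran for 1 h at room temperature in HEPES/KCl low-stringency buffer with Tween20, after which bound DNA was washed, heat-eluted, PCR-amplified over successive cycles and Illumina-sequenced. Binding strength is given as the relative k-mer count in selected reads, higher for tighter binding.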

Sequence | binding signal
ACCCACCCCC | 0.265 relative 10-mer count
AAAAAAAAAC | 0.134 relative 10-mer count
CCCCTCCACC | 0.274 relative 10-mer count
CGCCCCCCAC | 0.156 relative 10-mer count
CCACCCCCAA | 0.118 relative 10-mer count
CCCCCCCATC | 0.115 relative 10-mer count
CCGCCCCGCC | 0.156 relative 10-mer count
CCCACCGACC | 0.127 relative 10-mer count
CCCCCCCCTC | 0.167 relative 10-mer count
CCCCCACCCC | 0.44 relative 10-mer count
CCCCACCAAC | 0.136 relative 10-mer count
GCCCCTCCCC | 0.144 relative 10-mer count
CCCACCCACG | 0.141 relative 10-mer count
CGCCACCCCC | 0.212 relative 10-mer count
AAAAAGGCAT | 0.188 relative 10-mer count
ACCCCAACCC | 0.128 relative 10-mer count
CCCGACCCCA | 0.112 relative 10-mer count
AAAGCAGCAC | 0.125 relative 10-mer count
CCACCACCCG | 0.131 relative 10-mer count
CCCCGCCCGC | 0.115 relative 10-mer count

Sequence | binding signal
CCACGCCCAC | 0.102 relative 10-mer count
CCCCCTTCCC | 0.122 relative 10-mer count
CCTCCCACCA | 0.115 relative 10-mer count
AGGGGTGGGG | 0.2 relative 10-mer count
CCCCACACCC | 0.274 relative 10-mer count
GCCCCACCCA | 0.13 relative 10-mer count
AAAGGCATAC | 0.129 relative 10-mer count
CACACCCACC | 0.135 relative 10-mer count
GCCACCCCCC | 0.138 relative 10-mer count
CCCGACCACC | 0.125 relative 10-mer count
CGCCCCACCA | 0.117 relative 10-mer count
CACCATCCCC | 0.118 relative 10-mer count
CCTCCCGCCC | 0.161 relative 10-mer count
ACCCACCTCC | 0.125 relative 10-mer count
CCGCCCTCCC | 0.148 relative 10-mer count
GAAAAAAAGC | 0.29 relative 10-mer count
ACCCACCCTC | 0.132 relative 10-mer count
ACCCTCCCCA | 0.105 relative 10-mer count
CCCTCCCTCC | 0.178 relative 10-mer count
GAAAAAAGCA | 0.344 relative 10-mer count

The sequences below were run against ZNF721 DBD1 (Homo sapiens, UniProt Q8TF20-2 29-461) in the same assay as above. Settings: protein: ivt; tags: eGFP (N-terminal); dsDNA, one strand shown.
Chain of ZNF721 DBD1 (Q8TF20 17-449): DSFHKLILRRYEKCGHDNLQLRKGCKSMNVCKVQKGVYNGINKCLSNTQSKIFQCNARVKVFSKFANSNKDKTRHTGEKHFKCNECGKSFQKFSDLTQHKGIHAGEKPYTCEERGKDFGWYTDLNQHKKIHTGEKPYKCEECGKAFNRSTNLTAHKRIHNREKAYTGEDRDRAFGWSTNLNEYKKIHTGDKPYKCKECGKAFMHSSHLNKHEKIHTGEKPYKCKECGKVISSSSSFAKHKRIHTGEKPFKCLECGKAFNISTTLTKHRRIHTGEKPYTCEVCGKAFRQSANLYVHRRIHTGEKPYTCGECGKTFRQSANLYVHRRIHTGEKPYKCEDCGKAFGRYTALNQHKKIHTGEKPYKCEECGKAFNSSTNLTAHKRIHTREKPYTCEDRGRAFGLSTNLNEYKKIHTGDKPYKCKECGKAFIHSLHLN
Outline: as §1

Sequence | binding signal
ACCCACCCCC | 0.0111 relative 10-mer count
AAAAAAAAAC | 0.00229 relative 10-mer count
CCCCTCCACC | 0.0117 relative 10-mer count
CGCCCCCCAC | 0.00679 relative 10-mer count
CCACCCCCAA | 0.00546 relative 10-mer count
CCCCCCCATC | 0.00358 relative 10-mer count
CCGCCCCGCC | 0.00592 relative 10-mer count
CCCACCGACC | 0.00394 relative 10-mer count
CCCCCCCCTC | 0.00619 relative 10-mer count
CCCCCACCCC | 0.0205 relative 10-mer count
CCCCACCAAC | 0.00638 relative 10-mer count
GCCCCTCCCC | 0.00596 relative 10-mer count
CCCACCCACG | 0.00472 relative 10-mer count
CGCCACCCCC | 0.00706 relative 10-mer count
AAAAAGGCAT | 0.00266 relative 10-mer count
ACCCCAACCC | 0.00463 relative 10-mer count
CCCGACCCCA | 0.00399 relative 10-mer count
AAAGCAGCAC | 0.00583 relative 10-mer count
CCACCACCCG | 0.00564 relative 10-mer count
CCCCGCCCGC | 0.00417 relative 10-mer count

Sequence | binding signal
CCACGCCCAC | 0.00514 relative 10-mer count
CCCCCTTCCC | 0.00537 relative 10-mer count
CCTCCCACCA | 0.00784 relative 10-mer count
AGGGGTGGGG | 0.00968 relative 10-mer count
CCCCACACCC | 0.01 relative 10-mer count
GCCCCACCCA | 0.00404 relative 10-mer count
AAAGGCATAC | 0.00142 relative 10-mer count
CACACCCACC | 0.00651 relative 10-mer count
GCCACCCCCC | 0.00546 relative 10-mer count
CCCGACCACC | 0.00491 relative 10-mer count
CGCCCCACCA | 0.00362 relative 10-mer count
CACCATCCCC | 0.00468 relative 10-mer count
CCTCCCGCCC | 0.00656 relative 10-mer count
ACCCACCTCC | 0.00505 relative 10-mer count
CCGCCCTCCC | 0.00642 relative 10-mer count
GAAAAAAAGC | 0.0712 relative 10-mer count
ACCCACCCTC | 0.00541 relative 10-mer count
ACCCTCCCCA | 0.00509 relative 10-mer count
CCCTCCCTCC | 0.0107 relative 10-mer count
GAAAAAAGCA | 0.0533 relative 10-mer count

What follows are sequences tested against ZNF721 DBD2 (Homo sapiens, UniProt Q8TF20-2 395-923) in the same assay as above. Settings: protein: ivt; tags: eGFP (N-terminal); dsDNA, one strand shown.
Chain of ZNF721 DBD2 (Q8TF20 383-911): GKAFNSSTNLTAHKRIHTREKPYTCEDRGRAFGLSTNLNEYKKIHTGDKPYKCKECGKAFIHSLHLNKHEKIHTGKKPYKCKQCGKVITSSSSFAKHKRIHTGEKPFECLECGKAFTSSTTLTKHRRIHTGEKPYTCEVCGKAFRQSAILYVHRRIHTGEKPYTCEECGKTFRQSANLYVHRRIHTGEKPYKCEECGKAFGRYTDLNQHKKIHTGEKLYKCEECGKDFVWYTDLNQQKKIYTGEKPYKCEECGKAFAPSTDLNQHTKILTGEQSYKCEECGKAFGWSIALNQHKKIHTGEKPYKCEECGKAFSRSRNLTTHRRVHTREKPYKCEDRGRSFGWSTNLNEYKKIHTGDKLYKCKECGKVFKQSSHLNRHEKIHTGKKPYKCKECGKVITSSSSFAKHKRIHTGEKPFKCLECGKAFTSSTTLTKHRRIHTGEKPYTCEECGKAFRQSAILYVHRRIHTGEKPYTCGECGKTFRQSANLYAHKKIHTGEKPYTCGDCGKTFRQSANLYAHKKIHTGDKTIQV
Outline: as §1

Sequence | binding signal
ACCCACCCCC | 0.00252 relative 10-mer count
AAAAAAAAAC | 0.0808 relative 10-mer count
CCCCTCCACC | 0.00851 relative 10-mer count
CGCCCCCCAC | 0.00407 relative 10-mer count
CCACCCCCAA | 0.00491 relative 10-mer count
CCCCCCCATC | 0.00324 relative 10-mer count
CCGCCCCGCC | 0.00216 relative 10-mer count
CCCACCGACC | 0.00455 relative 10-mer count
CCCCCCCCTC | 0.00324 relative 10-mer count
CCCCCACCCC | 0.00276 relative 10-mer count
CCCCACCAAC | 0.00791 relative 10-mer count
GCCCCTCCCC | 0.00551 relative 10-mer count
CCCACCCACG | 0.00551 relative 10-mer count
CGCCACCCCC | 0.0024 relative 10-mer count
AAAAAGGCAT | 0.155 relative 10-mer count
ACCCCAACCC | 0.00348 relative 10-mer count
CCCGACCCCA | 0.0012 relative 10-mer count
AAAGCAGCAC | 0.126 relative 10-mer count
CCACCACCCG | 0.00467 relative 10-mer count
CCCCGCCCGC | 0.0018 relative 10-mer count

Sequence | binding signal
CCACGCCCAC | 0.00431 relative 10-mer count
CCCCCTTCCC | 0.00264 relative 10-mer count
CCTCCCACCA | 0.00491 relative 10-mer count
AGGGGTGGGG | 0.00372 relative 10-mer count
CCCCACACCC | 0.00443 relative 10-mer count
GCCCCACCCA | 0.00515 relative 10-mer count
AAAGGCATAC | 0.123 relative 10-mer count
CACACCCACC | 0.00695 relative 10-mer count
GCCACCCCCC | 0.00348 relative 10-mer count
CCCGACCACC | 0.00372 relative 10-mer count
CGCCCCACCA | 0.00312 relative 10-mer count
CACCATCCCC | 0.003 relative 10-mer count
CCTCCCGCCC | 0.00264 relative 10-mer count
ACCCACCTCC | 0.00527 relative 10-mer count
CCGCCCTCCC | 0.00252 relative 10-mer count
GAAAAAAAGC | 0.0678 relative 10-mer count
ACCCACCCTC | 0.00647 relative 10-mer count
ACCCTCCCCA | 0.00515 relative 10-mer count
CCCTCCCTCC | 0.0211 relative 10-mer count
GAAAAAAGCA | 0.15 relative 10-mer count
